# Data reported in PubChem BioAssay AID504546 (Broad Institute, 2011).
# Records with an inconclusive call do not appear. Calls of active or inactive are those of the source.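 Rule for the calls: active = every repeat run fits a falling-signal curve with half-maximal potency within ten times top tested dose; inconclusive = runs disagree, or flat moderate drop, or poor fit; inactive = every run inactive, including signal moving upward.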
# Assay: ADP-Glo luciferase signal interference – biochemical, luminescence, cherry-picked samples, set 2, artefact control for CDK5 inhibitor project, dose response (AID 504546)
# Conditions: ADP-Glo detection reagent counter screen, 5 uM ADP; series mostly up to 30 µM
row,Structure (SMILES),outcome
1,CC(C)n1cnc2c(NCc3ccccc3)nc(NCc3ccccc3)nc21,inactive
2,CC(C)(C)c1ccc(C(=O)O/N=C(\N)c2ccccn2)cc1,inactive
3,O=C(c1ccc(F)cc1)c1cnc(Nc2ccccc2)s1,inactive
4,NC(=O)N/N=C/c1c(O)ccc2oc3c(c12)CCCC3,inactive
5,NC(=S)N/N=C/c1c(O)c(Br)cc2oc3c(c12)CCCC3,inactive
6,Nc1ccc2c(c1)C(=NO)c1ccccc1-2,inactive
7,COc1ccc(Nc2nccc(-c3ccc([N+](=O)[O-])cc3)n2)cc1,inactive
8,O=C(c1ccc2c(c1)OCO2)N1CCN(c2ccccn2)CC1,inactive
9,CCOc1cc(C(=O)N2CCN(c3ccccn3)CC2)cc(OCC)c1OCC,inactive
10,O=C(NNC(=O)c1ccco1)c1ccccc1,inactive
11,Cc1ccc2nc(Cl)c(C#N)cc2c1,inactive
12,N#Cc1c(N)n(C2OC(CO)C(O)C2O)c2ncnc(N)c12 (stereo not given),inactive
13,Nc1nc(Nc2ccccc2F)sc1C(=O)c1ccccc1,inactive
14,CC(C)n1cnc2c(NCc3ccc(S(N)(=O)=O)cc3)nc(NCc3ccc(S(N)(=O)=O)cc3)nc21,inactive
15,OCCCNc1nccc(-c2cc(Nc3cccc(Cl)c3)ncn2)n1,inactive
16,Oc1ccc(/C=N/Nc2cccc(Cl)n2)c(O)c1,inactive
17,Cc1nn(-c2nc3ccccc3[nH]2)c(=O)c2ccccc12,inactive
18,COc1ccccc1C(=O)N1CCN(c2ccccn2)CC1,inactive

row,Structure (SMILES),outcome
1,Oc1cccc(C=NNc2ccccn2)c1,inactive
2,Oc1[nH]c2ccccc2c1C1=NCCCCC1,inactive
3,CCNc1nc(Nc2ccc(C)c(Cl)c2)c2cnn(C)c2n1,inactive
4,COc1ccc(Nc2nc(N)c(C(=O)c3ccc(F)cc3)s2)cc1,inactive
5,Oc1ccc(/C=N/Nc2ccc(C(F)(F)F)cn2)c(O)c1,inactive
6,CN(C)N1C(N)=C(C#N)C(c2cccs2)C2=C1CCCC2=O (stereo not given),inactive
7,O=c1c(O)cccc2cc(O)c(O)c(O)c12,inactive
8,CC(C)[C@H](CO)Nc1nc(NCc2ccc(S(N)(=O)=O)cc2)c2ncn(C(C)C)c2n1,inactive
9,Clc1cncc(Cl)c1N/N=C/c1ccccc1,inactive
10,CC[C@H](CO)Nc1nc(Nc2cccc(Cl)c2)c2ncn(C(C)C)c2n1,inactive
11,CC(=O)[C@H]1CC[C@H]2[C@@H]3CC=C4C[C@@H](OS(=O)(=O)O)CC[C@]4(C)[C@H]3CC[C@]12C,inactive
12,C=CC(=O)Nc1ccc(Nc2ccnc(Nc3ccc(N4CCN(C)CC4)cc3)n2)cc1,inactive
13,COc1ccc2nc3c(cc2c1)c(NC(=O)CC(C)C)nn3CC(C)C,inactive
14,COc1ccc2oc(C(=O)NCCC(C)C)c(C)c2c1,inactive
15,Clc1cccc(Cl)c1/C=N/Nc1c(Cl)cncc1Cl,inactive
16,O=C(NNC(=O)c1ccccn1)c1ccc(OC(F)F)cc1,inactive
17,Cc1ccc(C(=O)O/N=C(\N)c2ccccn2)cc1C,inactive
